Results reported in ChEMBL document CHEMBL3988442, “University of Dundee, Small-Polar-MMV Screening Library” (2021).
In all, about 53,000 compounds went through this assay and about 900 (1.7%) showed an effect of 50% or more. Many of the other results were omitted from the sample, so strong results are more common in it than they were.

System: Mycobacterium tuberculosis
Test: Cornell - Phenotypic assay to identify agents that inhibit growth of Mycobacterium tuberculosis
Type: functional
Design: scale not given: direction of the effect not stated beside the values
Settings: 10 mM as filed; unlikely as a test dose

SMILES	Percent Effect
Cc1c(CN2CCC(C(=O)O)(n3cccn3)CC2)oc2ccccc12	-1.551%
CCc1cc(N(C)Cc2ccno2)n2nc(C)c(C)c2n1	28.15%
COCCN1CCN(S(=O)(=O)c2ccccc2)Cc2cccnc21.O=C(O)C(F)(F)F	12.13%
CC(NC(=O)N1CCN(c2cccs2)CC1)c1ccc(C#N)cc1 (stereo not drawn)	66.35%
CCc1cn[nH]c1C1CCN(c2cc(C)c3cccc(OC)c3n2)CC1	57.17%
COCCC(=O)Nc1ccnn1-c1ccccc1	-2.555%
COc1cc(N2C[C@H]3OCC[C@H]3[C@H](C(=O)N3CCCC3)C2)ncn1	-33.02%
O=C(c1cc(COc2ccc3c(c2)OCO3)[nH]n1)N1CCCC(O)C1 (stereo not drawn)	44.89%
CN1CCCC(c2ccc(N3CCOCC3)cn2)C1.Cl (stereo not drawn)	35.11%
CC(c1nc(C(C)(C)C)no1)N1CCN(Cc2ccco2)CC1 (stereo not drawn)	11.7%
Cc1nc(N2CCOCC2)nc2c1CCN(Cc1cccnc1)CC2.O=C(O)C(F)(F)F	26.93%
O=S(=O)(NC1CCCCC12OCCO2)c1cc(Cl)cc(Cl)c1 (stereo not drawn)	16.3%
Cc1cc(C2CCCN(C(=O)COc3ccc(F)cc3)C2)n[nH]1 (stereo not drawn)	21.79%
CCN(Cc1ccco1)C(=O)c1cc(OC)c2c(c1)OCCO2	11.52%
Cc1cc(NC(=O)CN2CCCC2c2noc(C3CC3)n2)n(C)n1 (stereo not drawn)	-35.39%
O=C(NCCn1ccnc1)N1CCN(c2nccs2)CC1	-3.95%
Cc1noc(CN(CCO)Cc2cc(Br)ccc2F)n1	29.28%
COCCCSc1ccc(NCc2scnc2C)cc1	22.43%
CCN(CC)S(=O)(=O)N1CCCC1c1nnc2n1CCN(C)CC2 (stereo not drawn)	42.64%
Cc1nc(CN2CCc3nc(N4CCCC4)nc(NC(C)C)c3C2)cs1	75.47%
CN1CCC(c2cc(CCO)ncn2)C1 (stereo not drawn)	-9.182%
CC1CC(=O)c2cc(C(=O)N3CCN(C)CC3)c(=O)[nH]c2C1 (stereo not drawn)	4.231%

SMILES	Percent Effect
COc1ccccc1-c1nnc2n1NC(N)=C(C#N)S2	6.444%
CC(C)(O)C1CCCN(C(=O)Nc2nc(-c3ccccc3)ns2)C1 (stereo not drawn)	24.52%
Cc1nc(C)n(CC2CCCN(CCC(=O)Nc3cc(C)on3)C2)n1 (stereo not drawn)	-4.464%
CCc1c(C)nc2cc(C3CCN(Cc4ccc(F)cc4)C3)nn2c1O (stereo not drawn)	-30.4%
CCN(CC)C(=O)CN1CCC2(C=Cc3cc(Cl)c(C)cc3O2)CC1	52.2%
O=C(c1cc(C2CC2)on1)N1CCC(Oc2ncccc2Br)CC1	83.65%
Clc1cccc(-c2cccc(N3CCC(NC4CCOCC4)CC3)c2)c1	72.63%
O=C(c1cc(C2CC2)[nH]n1)N1CCN(Cc2ccncc2)CC1	8.467%
NC(=O)NC(=O)CNC1(c2ccc(Cl)cc2)CCCC1	4.44%
CC(=O)Nc1nc(CN2CCn3c(C)nnc3C2)cs1	-12.41%
CCOc1ncccc1CNC(=O)NCCNC(=O)c1ccco1	0.1336%
Cc1c(-c2cccs2)nn2c(O)c3c(nc12)CN(C(=O)C1CC1)C3	54.87%
O=C(N1CCCC1)N1C[C@@H](OCc2cccnc2)[C@H]2OCCC[C@H]21.O=C(O)C(F)(F)F	12.95%
CCCSc1ncccc1C(=O)NCc1ccc(N(C)C)cc1	-11.44%
Cc1nn(C)c(N(C)C)c1CNC(C)Cc1c(F)cccc1F (stereo not drawn)	29.42%
CCn1cc(S(=O)(=O)NCC2(N3CCOCC3)CCCCC2)c(C)n1	-12.17%
NC(CC1CCCC1)c1ccc(Oc2ccccc2)cc1 (stereo not drawn)	105%
CC(C)c1nc(-c2cc(C(=O)N3CCN(C)CC3)c3ccccn23)cs1.O=C(O)C(F)(F)F	-33.65%
COc1cc(CNCc2c(C)nn(CC(C)C)c2N(C)C)ccn1	-17.24%
Cc1ccc(CN2Cc3c(C(=O)N4CCOCC4)nn(C)c3C2)s1.O=C(O)C(F)(F)F	15.84%
CS(=O)(=O)NCC1Cc2ccccc2O1 (stereo not drawn)	-12.85%
O=C(Nc1ccc(OCc2cccc(F)c2)c(F)c1)C1COCCO1 (stereo not drawn)	18.87%

SMILES	Percent Effect
O=C(c1nc(Cc2c[nH]c3ccccc23)no1)N1CCCCC1	-4.941%
O=C(c1nnn(-c2ccc(C(F)(F)F)cc2)n1)N1CCC(O)CC1	42.24%
COc1ccc(CC(=O)Nc2c(C)nc(N3CCOCC3)nc2C)cc1	3.579%
Fc1ccccc1CN1CCCN(c2ccc3cc[nH]c3n2)CC1	55.73%
CC(=O)c1ccc(C(=O)NCc2cccnc2N2CCCC(O)C2)s1 (stereo not drawn)	26.17%
CCS(=O)(=O)CCNc1nc(C2CCCC2)nc2c1cnn2C	-9.599%
Cc1nn(C)c(N2CCOCC2)c1CNC1CCCCNC1=O (stereo not drawn)	-11.46%
CC(NC(=O)c1cn(CCC2CCCCC2)nn1)c1cnn(C)c1 (stereo not drawn)	-6.193%
Cc1cnc(C(=O)N2CCN(c3ncc4c(n3)CCOC4)CC2)cn1	56.71%
Cl.NCC(=O)N1CCCC1c1n[nH]cc1-c1ccccc1F (stereo not drawn)	-8.12%
CCc1ccc(NC(=O)N2C[C@H]3C[C@H](C(=O)N4CCCC4)[C@@H](C2)O3)cc1	-25.04%
Cc1nonc1OCCNC(=O)COc1ccc(Cl)cc1Cl	17.56%
CCc1cnc(N2CC[C@H]3[C@@H]2CCC(=O)N3c2ccccc2)nc1.O=C(O)C(F)(F)F	-28.43%
O=C(Nc1nc2c(s1)CN(C(=O)NCc1cccs1)CC2)C1CC1	25.74%
CCC(C(=O)N(C)C)n1ccc2ncccc2c1=O (stereo not drawn)	6.503%
Nc1ccnc(-c2cc(NC3CCNCC3)nc3[nH]ccc23)c1	11.63%
COCc1nc(CNc2cccc(-c3nc(C)c(C)o3)c2)cs1	46.4%
COCCN1CCC(NCc2c(C(C)C)nn(C)c2N(C)C)CC1	39.85%
CN(C)Cc1cnn(-c2ccccc2C(=O)NCCC2CCCN2C)c1 (stereo not drawn)	17.58%
O=C(O)c1cccn1-c1ccc2c(c1)OCCO2	28.73%
CCS(=O)(=O)N1CCc2c(nc(C3CCCN3)nc2NC)C1.Cl (stereo not drawn)	-16.35%
CC(Cn1cccn1)NC(=O)Nc1ccc(N(C)C)nc1 (stereo not drawn)	-5.183%

SMILES	Percent Effect
CC(=O)N1CCCC1c1ccc(Br)cn1 (stereo not drawn)	-5.926%
CCOc1cccc2c1OCC(C(=O)NS(=O)(=O)c1cccs1)=C2	19.94%
Cc1cc(F)ccc1N1CCCC(Nc2nccn3cnnc23)C1=O (stereo not drawn)	-2.577%
CN(Cc1ccc2c(c1)OCO2)C(=O)c1ccc(C2CCCNC2)cc1 (stereo not drawn)	14.52%
Cn1cccc1C(CNC(=O)COc1ccc(Cl)cc1Cl)N1CCCC1 (stereo not drawn)	27.47%
O=C1C(Nc2nccn3cnnc23)CCN1c1cccc(Cl)c1 (stereo not drawn)	-12%
CNc1nc2c(s1)C(c1c(Cl)cccc1Cl)CC(=O)N2 (stereo not drawn)	107.9%
CC(=O)N[C@@H]1CN(C2CCN(c3cccc(Cl)c3)CC2)C[C@H]1C(C)C	62.82%
CO[C@@H]1CCN(c2nnc(C)s2)C[C@@H]1Cc1cccc(C)c1.O=C(O)C(F)(F)F	41.6%
COC1CCN(C(=O)Cn2ccc3ccccc32)CC1	2.586%
Cc1cc(=O)[nH]c(-n2nc(C)c(CCC(=O)NCc3cccs3)c2C)n1	13.95%
Cc1nc(CN2CC(CO)Oc3ccccc32)sc1C (stereo not drawn)	83.41%
CCC(C)NC(=O)Nc1cccc(OCCCC#N)c1 (stereo not drawn)	-0.4736%
CS(=O)(=O)c1cnc(N2CCCC2)nc1C1CCN(C(=O)C2CC2)CC1	60.16%
CCN(Cc1cccs1)S(=O)(=O)N(C)C(C)C	30.52%
Cn1cccc1CN(C(=O)CC(CC(=O)O)c1cccs1)C1CC1 (stereo not drawn)	104.7%
Cn1cccc1C(=O)N1CCC2(CC1)COC(COc1ccccn1)C2.O=C(O)C(F)(F)F (stereo not drawn)	9.973%
Cc1noc(NC(=O)c2cccc(Br)c2)n1	106.3%
Cc1cc(NC(=O)Cn2ccc(=O)c3ccccc32)[nH]n1	-8.025%
Cn1ccnc1CN1CCC2(CCC(=O)N2CCN2CCCC2)CC1.O=C(O)C(F)(F)F.O=C(O)C(F)(F)F	19.98%
COc1ccc(Cl)cc1C(=O)N1C[C@@H](NC(=O)N(C)C)[C@H](C(C)C)C1	-26.21%
CCCN(CC1COc2ccccc2O1)C(=O)CCN1C(=O)CCC1=O (stereo not drawn)	17.77%

SMILES	Percent Effect
CN1CCCC1c1cncc(C(=O)NCCN2CCCCC2)n1 (stereo not drawn)	5.104%
COc1cccc(CNCc2ccc(F)c(Cl)c2)c1O	2.035%
CCOCC(=O)N1CCC(CSCc2ccco2)CC1	34.18%
CC(C)(C)CNC(=O)c1ccc(C(=O)O)nc1	11.56%
CCc1ccc(CN(C(=O)CCn2cc(S(N)(=O)=O)cn2)C2CC2)cc1	-10.53%
CCN(CC)C(=O)CSc1nnc(CCNC(=O)OC(C)(C)C)o1	-12.06%
Cc1cc(-c2cnc(NC3CC3)nc2-c2ccoc2)on1	-15.23%
Cc1csc(CNc2cccc(OCCN3CCCC3)c2)n1	34.79%
CN(C)c1nc2n(c(=O)n1)CCN2C(=O)Nc1ccc(Cl)c(Cl)c1	104.9%
Cc1nn(CC(C)C)c(N(C)C)c1CNCc1ccccc1CO	17.46%
CC(C)NC(=O)N1CCN(Cc2ccccn2)CC2(CC(=O)N(C)C2)C1.O=C(O)C(F)(F)F.O=C(O)C(F)(F)F (stereo not drawn)	-0.1639%
Fc1ccc([C@@H]2COC[C@H]2NCc2cccc(F)c2)cc1.O=C(O)CC(O)(CC(=O)O)C(=O)O	12.54%
CCSCCNc1nc(-c2ccccn2)nc2c1c(C)nn2C	51.67%
CC(=O)NCCN1CCC(c2cccs2)CC1	5.988%
CCOC(=O)COc1cccc(NC(=O)C2COCCO2)c1 (stereo not drawn)	12.18%
CCOc1ccccc1C(=O)N1CC(=O)N(C2CCC2)CC(O)C1 (stereo not drawn)	12.12%
CC(C)Cn1nc(-c2ccc(C(=O)O)cc2)cc1-c1ccc(F)cc1	92.09%
COCc1nc2cc(NCc3ncc[nH]3)ccc2o1	107.7%
O=c1c2ccccc2nc2n1C(CSc1ccc(Br)cc1)CN2 (stereo not drawn)	19.98%
CCO[C@H]1CO[C@@]2(CCN(Cc3ccc4c(c3)OCO4)C2)C1.O=C(O)C(F)(F)F	22.33%
